Experimental findings from PubChem BioAssay (EPA / NIEHS) are described below.

Experiment [1] is described as follows: ATG_CRE_CIS: Attagene CIS-FACTORIAL HepG2 Assay for human cAMP Responsive Element (CRE) binding protein 3 (AID 2282926). The conditions noted are these: HepG2 CRE cis-reporter, Attagene multiplexed mRNA; actives raise or lower the signal. In outline:
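Liver-derived HepG2, transfected with a CRE-containing reporter panel, exposed 24 h; transcript levels sized and quantified by capillary electrophoresis of labelled amplicons; signal changes either way referenced to vehicle.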

In experiment [2] the target is CCAAT/enhancer-binding protein beta (Homo sapiens) (UniProt P17676). Briefly: ATG_C_EBP_CIS: Attagene CIS-FACTORIAL HepG2 Assay for human CCAAT/Enhancer Binding Protein (C/EBP) beta (AID 2282927). The conditions noted are these: HepG2 Attagene cis-factorial transcription factor reporter; actives raise or lower the signal. In outline:
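Endogenous transcription factor activity in human liver HepG2 cells is inferred from induction of a CEBPB-linked reporter mRNA. Exposure lasts 24 h; activity is fitted in both directions relative to DMSO.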

The nature of experiment [3]: ATG_CMV_CIS: Attagene CIS-FACTORIAL HepG2 Assay for human CMV (Internal Marker) (AID 2282928).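 Further: endpoint acts as a background internal control marker rather than a target.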 The conditions noted are these: HepG2 CMV promoter reporter, transcription factor profiling; actives raise or lower the signal. In outline:
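Reporter transcripts from transfected HepG2 cells are isolated after 24 h of chemical dosing, reverse-transcribed and amplified. Fragments labeled with 6-FAM are cut with HpaI and quantified by capillary electrophoresis; DMSO defines baseline.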

Experiment [4] can be described thus: ATG_DR4_LXR_CIS: Attagene CIS-FACTORIAL HepG2 Assay for human Liver X Receptor (LXR), DR4 submotif (AID 2282929). To be noted: HepG2 Attagene DR4 cis-reporter, mRNA transcription; actives raise or lower the signal. The method in brief: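 Endogenous factor activity at a DR4 cis-element is read as reporter mRNA in transiently transfected HepG2 cells. Exposure lasts 24 h; transcripts are amplified, fluorescently labelled and sized by capillary electrophoresis, with DMSO as baseline.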

Experiment [5] has as its target Aryl hydrocarbon receptor (Homo sapiens) (UniProt P35869). Description: ATG_Ahr_CIS: Attagene CIS-FACTORIAL HepG2 Assay for human Aryl Hydrocarbon Receptor (Ahr) (AID 2282930). The conditions noted are these: HepG2 AhR cis-factorial reporter transcription; actives raise or lower the signal. The method in brief:
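Transient MRTU transfection of HepG2 → 24 h compound exposure → total RNA, oligo(dT) RT → PCR, 6-FAM extension, HpaI cut → CE fluorescence. DMSO = baseline; bidirectional curve fit.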

Experiment [6] in a line: ATG_AP_1_CIS: Attagene CIS-FACTORIAL HepG2 Assay for human Activator Protein 1 (AP-1) (AID 2282931). The conditions noted are these: HepG2 Attagene cis-factorial AP-1 reporter mRNA; actives raise or lower the signal. The method in brief:
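Fluorescence of labelled PCR fragments separated by capillary electrophoresis gives reporter mRNA levels. HepG2 with transfected cis-regulated reporter units, 24 h exposure; DMSO serves as baseline for bidirectional curve fits.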

The nature of experiment [7]: ATG_AP_2_CIS: Attagene CIS-FACTORIAL HepG2 Assay for human Activator Protein 2 (AP-2) (AID 2282932). To be noted: HepG2 AP-2 cis-reporter, Attagene transcription factor profiling; actives raise or lower the signal. In outline:
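Endogenous transcription factor activity is reported through transfected multiplex reporter constructs in HepG2, after 24 h of compound exposure. Transcripts were quantified by RT-PCR and capillary electrophoresis of fluorescent fragments. Bidirectional fit against DMSO.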

Experiment [8] addresses Retinoic acid receptor alpha (Homo sapiens) (UniProt P10276). Briefly: ATG_DR5_RAR_CIS: Attagene CIS-FACTORIAL HepG2 Assay for human Retinoic Acid Receptor Alpha (RARE), DR5 submotif (AID 2282934).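 On AC50: reporter responds to endogenous RAR alpha beta and gamma in HepG2 not RARA alone.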 The conditions noted are these: HepG2 Attagene cis-factorial RARE DR5 reporter, mRNA; actives raise or lower the signal. The method in brief:
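Transient MRTU transfection of HepG2; 24 h compound treatment; TriZol RNA, oligo(dT) RT, PCR, FAM labelling, capillary electrophoresis. Bidirectional fit vs DMSO. Endogenous TF activity at DR5 RARE.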

Experiment [9] concerns the target Transcription factor E2F1 (Homo sapiens) (UniProt Q01094). Description: ATG_E2F_CIS: Attagene CIS-FACTORIAL HepG2 Assay for human E2F Transcription Factor 1 (AID 2282935). The conditions noted are these: HepG2 Attagene cis-reporter, E2F reporter RNA transcripts; actives raise or lower the signal. In outline: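 Gain or loss of reporter transcript, fitted against DMSO, reflects E2F1-driven transcription. Transiently transfected HepG2 dosed 24 h before RNA isolation. Quantified by fluorescent RT-PCR products separated by capillary electrophoresis.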

Experiment [10] is described as follows: ATG_BRE_CIS: Attagene CIS-FACTORIAL HepG2 Assay for human Bone Morphogenetic Protein (BMP) Response Element (BRE) (AID 2282933). The conditions noted are these: HepG2 BMP response element reporter, Attagene transcription factor profiling; actives raise or lower the signal. In outline: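 A HepG2 multiplex reporter system measured inducible reporter mRNA 24 h post-dosing. Detection: RT-PCR, 6-FAM primer extension, HpaI digestion, capillary electrophoresis. Activity fitted bidirectionally relative to DMSO.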

Values joined by “and” are separate entries in the source; they are usually repeats but may differ in a detail not shown here. Equal values may be shown once. A structure can be active in one record and inactive in another. Active and inactive are the calls of the source. How the source made its calls: active means hit-call score of the fitted dose curve at least 0.9, where 1 is the maximum; inactive means score below 0.9.

Usually AC50 stands for the concentration at which the activity in the assay is half-maximal.

Chain of CCAAT/enhancer-binding protein beta (Homo sapiens) (P17676 whole entry, looked up): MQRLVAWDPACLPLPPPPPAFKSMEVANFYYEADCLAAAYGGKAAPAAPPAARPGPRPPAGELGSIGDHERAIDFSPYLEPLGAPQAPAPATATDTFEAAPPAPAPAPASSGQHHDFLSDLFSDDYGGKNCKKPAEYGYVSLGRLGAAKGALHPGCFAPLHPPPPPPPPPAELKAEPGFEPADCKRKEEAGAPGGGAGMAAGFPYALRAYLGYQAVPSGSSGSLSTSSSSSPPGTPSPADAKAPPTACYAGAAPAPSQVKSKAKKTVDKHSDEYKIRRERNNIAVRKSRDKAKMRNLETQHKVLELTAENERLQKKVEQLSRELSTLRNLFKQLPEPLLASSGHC
Chain of Aryl hydrocarbon receptor (Homo sapiens) (P35869 whole entry, looked up): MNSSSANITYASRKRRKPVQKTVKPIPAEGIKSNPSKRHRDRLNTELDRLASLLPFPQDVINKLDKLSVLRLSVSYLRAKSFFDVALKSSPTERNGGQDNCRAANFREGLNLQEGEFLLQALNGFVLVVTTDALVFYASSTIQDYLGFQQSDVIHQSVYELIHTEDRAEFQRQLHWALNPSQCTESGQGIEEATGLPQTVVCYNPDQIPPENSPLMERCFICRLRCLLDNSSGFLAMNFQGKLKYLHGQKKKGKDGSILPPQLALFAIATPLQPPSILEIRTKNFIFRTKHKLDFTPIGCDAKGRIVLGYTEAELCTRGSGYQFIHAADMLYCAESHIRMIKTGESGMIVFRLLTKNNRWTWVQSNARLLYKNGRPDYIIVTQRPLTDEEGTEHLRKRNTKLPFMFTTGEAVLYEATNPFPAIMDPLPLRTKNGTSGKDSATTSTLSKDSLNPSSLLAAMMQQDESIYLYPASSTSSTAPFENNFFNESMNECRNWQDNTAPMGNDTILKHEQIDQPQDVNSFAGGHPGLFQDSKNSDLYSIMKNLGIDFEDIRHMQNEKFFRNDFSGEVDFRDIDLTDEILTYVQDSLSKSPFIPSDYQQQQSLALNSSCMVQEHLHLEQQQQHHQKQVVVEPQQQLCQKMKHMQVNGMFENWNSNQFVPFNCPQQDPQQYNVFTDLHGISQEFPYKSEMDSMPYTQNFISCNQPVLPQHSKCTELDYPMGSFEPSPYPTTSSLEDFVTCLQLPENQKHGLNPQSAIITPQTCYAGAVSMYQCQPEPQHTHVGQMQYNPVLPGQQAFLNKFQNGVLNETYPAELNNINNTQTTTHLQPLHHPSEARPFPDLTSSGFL
Chain of Transcription factor E2F1 (Homo sapiens) (Q01094 whole entry, looked up): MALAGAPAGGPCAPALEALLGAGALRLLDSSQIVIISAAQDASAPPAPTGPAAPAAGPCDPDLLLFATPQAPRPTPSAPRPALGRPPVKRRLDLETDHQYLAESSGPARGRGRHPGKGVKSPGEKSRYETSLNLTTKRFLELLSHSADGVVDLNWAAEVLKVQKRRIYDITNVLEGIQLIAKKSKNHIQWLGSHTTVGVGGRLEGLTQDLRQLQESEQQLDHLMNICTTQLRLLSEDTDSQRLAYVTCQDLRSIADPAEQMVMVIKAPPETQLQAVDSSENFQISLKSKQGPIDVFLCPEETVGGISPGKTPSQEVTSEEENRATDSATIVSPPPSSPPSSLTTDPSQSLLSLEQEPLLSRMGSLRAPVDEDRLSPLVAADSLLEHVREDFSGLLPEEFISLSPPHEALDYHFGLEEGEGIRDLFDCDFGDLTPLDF
Chain of Retinoic acid receptor alpha (Homo sapiens) (P10276 whole entry, looked up): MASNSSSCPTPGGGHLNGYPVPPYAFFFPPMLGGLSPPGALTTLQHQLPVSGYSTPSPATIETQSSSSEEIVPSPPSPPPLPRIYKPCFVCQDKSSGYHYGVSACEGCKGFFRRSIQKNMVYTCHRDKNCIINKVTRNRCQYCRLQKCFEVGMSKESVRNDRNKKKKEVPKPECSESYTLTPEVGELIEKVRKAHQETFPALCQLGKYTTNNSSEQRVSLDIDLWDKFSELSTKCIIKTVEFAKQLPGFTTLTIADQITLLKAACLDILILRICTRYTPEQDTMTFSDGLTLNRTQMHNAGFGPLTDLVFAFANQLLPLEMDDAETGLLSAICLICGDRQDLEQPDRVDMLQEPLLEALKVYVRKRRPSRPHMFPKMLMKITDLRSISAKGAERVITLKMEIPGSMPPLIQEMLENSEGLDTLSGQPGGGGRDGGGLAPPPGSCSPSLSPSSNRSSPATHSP

As for `ClC1=C(Cl)[C@]2(Cl)[C@@H]3[C@@H](Cl)[C@H]4O[C@H]4[C@@H]3C1(Cl)C2(Cl)Cl`, the compound was called inactive in experiment [1], in [2], in [5], in experiment [7] and in experiment [9]. Also, the AC50 in [3] was 33.7 µM (active); in experiment [4], 8.22 µM (active); in experiment [6] it was 35.9 µM (active); in experiment [8] it was 3.4 µM (active).

`c1ccc(-c2ccccc2)cc1`: the result in experiment [1], in experiment [2], in experiment [3], in [4], in experiment [5] and in experiment [6] was inactive. Moreover, the result in [7], in experiment [10], in [8] and in [9] was inactive.

Regarding `Cc1ccc(O)c(C)c1`, the compound was called inactive in experiment [1], in experiment [2], in [3], in experiment [4], in experiment [5] and in experiment [6]. Moreover, the result in [7], in experiment [8] and in experiment [9] was inactive.

In the case of `O=S(=O)(O)C(F)(F)C(F)(F)C(F)(F)C(F)(F)C(F)(F)C(F)(F)F`, the outcome in experiment [1], in experiment [2], in experiment [3], in [4], in [5] and in experiment [6] was inactive. Also, the compound was classed as inactive in experiment [7], in experiment [10] and in experiment [9]. Moreover, the AC50 in experiment [6] is 117 µM (active).

Regarding `C[C@]12CCC(=O)C=C1CC[C@@H]1[C@@H]2CC[C@@]2(C)[C@H]1CC[C@]2(C)O`, the compound was called inactive in experiment [1], in experiment [2], in [3], in experiment [5], in experiment [6] and in experiment [7]. In addition, the compound was classed as inactive in experiment [8] and in [9]. Also, the AC50 in experiment [6] was 114 µM (active); in experiment [7], 33.9 µM (active).

On to `Cc1ccccc1CO[C@@H]1C[C@@]2(C(C)C)CC[C@]1(C)O2`, for which the call in experiment [1], in experiment [2], in experiment [3], in experiment [5], in experiment [6] and in experiment [7] was inactive. In addition, the compound was classed as inactive in [10], in [8] and in [9].

Turning to `NS(=O)(=O)C(F)(F)C(F)(F)C(F)(F)C(F)(F)C(F)(F)C(F)(F)C(F)(F)C(F)(F)F`, the AC50 in experiment [1] was 44.3 µM (active) and 40.2 µM (active) and 32.2 µM (active); in [2], 36.3 µM (active) and 24.3 µM (active); in experiment [3] it was 40.4 µM (active) and 227 µM (active) and 21.6 µM (active); in experiment [6], 29.9 µM (active) and 262 µM (active) and 17 µM (active); in experiment [8], 40.4 µM (active) and 29.7 µM (active). For the same compound, the result in experiment [2], in [5], in [7], in [8] and in experiment [9] was inactive.

As for `CC(c1ccc(O)cc1)(c1ccc(O)cc1)c1ccc(O)cc1`, the AC50 in experiment [1] is 8.32 µM (active); in [3], 20.2 µM (active); in experiment [4], 7.38 µM (active); in experiment [6], 17.9 µM (active); in [7], 18.1 µM (active); in experiment [10] it was 18.3 µM (active). The result in [2], in experiment [5], in experiment [8] and in experiment [9] was inactive.

As for `CCNc1nc(NC(C)C)nc(SC)n1`, the outcome in [1], in experiment [2], in experiment [3], in experiment [4], in experiment [5] and in experiment [6] was inactive. The compound was classed as inactive in experiment [7] and in experiment [9].

For the compound `CN(C)c1nc(=O)n(C2CCCCC2)c(=O)n1C`, the call in experiment [1], in [2], in experiment [3], in experiment [5], in [6] and in experiment [7] was inactive. Besides, the call in [9] was inactive.

Take `ClC1=C(Cl)[C@]2(Cl)[C@@H]3[C@H]4C[C@H]([C@@H]5O[C@H]45)[C@@H]3[C@@]1(Cl)C2(Cl)Cl`: the compound was classed as inactive in [1], in experiment [2], in experiment [3], in experiment [5], in [6] and in experiment [7]. Moreover, the compound was classed as inactive in [10] and in experiment [9]. Further, the AC50 is 5.08 µM (active) in [4] and 1.14 µM (active) in experiment [8].

For the compound `C=CC(=O)NCNC(=O)C=C`, the call in experiment [1], in experiment [2], in experiment [3], in experiment [4], in experiment [5] and in experiment [6] was inactive. Besides, the outcome in experiment [7], in [8] and in experiment [9] was inactive.

Take `CCCCCCCCOC(=O)c1ccccc1C(=O)OCCCCCCCC`: the compound was called inactive in experiment [1], in experiment [2], in experiment [3], in experiment [4], in [5] and in experiment [6]. Also, the call in experiment [7], in [8] and in experiment [9] was inactive.

`O=C(NC(=O)c1cc(F)c(F)cc1Cl)Nc1cc(F)ccc1N1CCC(C(=O)O)CC1`: the call in experiment [1], in experiment [2], in experiment [3], in [4], in experiment [5] and in experiment [6] was inactive. The result in experiment [7] and in experiment [9] was inactive. In addition, the AC50 in [8] was 4.16 µM (active).

For `Oc1c(Cl)c(Cl)c(Cl)c(Cl)c1Cl`, the AC50 in experiment [1] is 19.3 µM (active) and 10.2 µM (active); in [2] it was 13.7 µM (active); in [3] it was 28.7 µM (active) and 8.37 µM (active) and 39.7 µM (active); in experiment [5], 14 µM (active) and 6.01 µM (active) and 874 nM (active); in experiment [6], 13.7 µM (active) and 3.6 µM (active); in experiment [7], 26.1 µM (active). The AC50 in [10] was 13.6 µM (active) and 18.2 µM (active) and 31.3 µM (active); in experiment [8] it was 14.1 µM (active). For the same compound, the call in experiment [1], in [2], in experiment [6], in experiment [7], in experiment [8] and in [9] was inactive.

Regarding `O=C(NC(=O)c1c(F)cccc1F)Nc1cc(Cl)c(OC(F)(F)C(F)F)c(Cl)c1`, the call in experiment [1], in [2], in experiment [3], in [4], in [5] and in experiment [6] was inactive. Also, the compound was called inactive in experiment [7], in [8] and in experiment [9].

Turning to `N#Cc1ccc(N(CC(N)=O)CC(F)(F)F)cc1C(F)(F)F`, the result in [2], in [3], in [5], in [6], in experiment [7] and in [9] was inactive. Further, in experiment [8], the AC50 was 1.56 µM (active).

For the compound `CCCCCCCCCc1ccc(O)cc1`, the result in [2], in [3], in experiment [5], in experiment [6], in [7] and in experiment [8] was inactive. The call in experiment [9] was inactive. The figures for the concentration at half-maximal activity (AC50) in experiment [6] and in [7] were 178 µM (active) and 169 µM (active), respectively.
